Screening data deposited in PubChem BioAssay by Center for Chemical Genomics, University of Michigan.
Dicer inh – human Dicer pre-microRNA cleavage inhibition | cat-ELCCA pre-miR-21 Dicer processing, chemiluminescence; stronger effect = higher value | z-score at 25 µM | actives 6% (n = 47,000) | AID 1347074; in the data active = z-score above about 3, passing the limit was not always enough;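 also: higher signal means more uncleaved substrate so more Dicer inhibition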
Target sequence (Q9UPY3 whole entry, looked up): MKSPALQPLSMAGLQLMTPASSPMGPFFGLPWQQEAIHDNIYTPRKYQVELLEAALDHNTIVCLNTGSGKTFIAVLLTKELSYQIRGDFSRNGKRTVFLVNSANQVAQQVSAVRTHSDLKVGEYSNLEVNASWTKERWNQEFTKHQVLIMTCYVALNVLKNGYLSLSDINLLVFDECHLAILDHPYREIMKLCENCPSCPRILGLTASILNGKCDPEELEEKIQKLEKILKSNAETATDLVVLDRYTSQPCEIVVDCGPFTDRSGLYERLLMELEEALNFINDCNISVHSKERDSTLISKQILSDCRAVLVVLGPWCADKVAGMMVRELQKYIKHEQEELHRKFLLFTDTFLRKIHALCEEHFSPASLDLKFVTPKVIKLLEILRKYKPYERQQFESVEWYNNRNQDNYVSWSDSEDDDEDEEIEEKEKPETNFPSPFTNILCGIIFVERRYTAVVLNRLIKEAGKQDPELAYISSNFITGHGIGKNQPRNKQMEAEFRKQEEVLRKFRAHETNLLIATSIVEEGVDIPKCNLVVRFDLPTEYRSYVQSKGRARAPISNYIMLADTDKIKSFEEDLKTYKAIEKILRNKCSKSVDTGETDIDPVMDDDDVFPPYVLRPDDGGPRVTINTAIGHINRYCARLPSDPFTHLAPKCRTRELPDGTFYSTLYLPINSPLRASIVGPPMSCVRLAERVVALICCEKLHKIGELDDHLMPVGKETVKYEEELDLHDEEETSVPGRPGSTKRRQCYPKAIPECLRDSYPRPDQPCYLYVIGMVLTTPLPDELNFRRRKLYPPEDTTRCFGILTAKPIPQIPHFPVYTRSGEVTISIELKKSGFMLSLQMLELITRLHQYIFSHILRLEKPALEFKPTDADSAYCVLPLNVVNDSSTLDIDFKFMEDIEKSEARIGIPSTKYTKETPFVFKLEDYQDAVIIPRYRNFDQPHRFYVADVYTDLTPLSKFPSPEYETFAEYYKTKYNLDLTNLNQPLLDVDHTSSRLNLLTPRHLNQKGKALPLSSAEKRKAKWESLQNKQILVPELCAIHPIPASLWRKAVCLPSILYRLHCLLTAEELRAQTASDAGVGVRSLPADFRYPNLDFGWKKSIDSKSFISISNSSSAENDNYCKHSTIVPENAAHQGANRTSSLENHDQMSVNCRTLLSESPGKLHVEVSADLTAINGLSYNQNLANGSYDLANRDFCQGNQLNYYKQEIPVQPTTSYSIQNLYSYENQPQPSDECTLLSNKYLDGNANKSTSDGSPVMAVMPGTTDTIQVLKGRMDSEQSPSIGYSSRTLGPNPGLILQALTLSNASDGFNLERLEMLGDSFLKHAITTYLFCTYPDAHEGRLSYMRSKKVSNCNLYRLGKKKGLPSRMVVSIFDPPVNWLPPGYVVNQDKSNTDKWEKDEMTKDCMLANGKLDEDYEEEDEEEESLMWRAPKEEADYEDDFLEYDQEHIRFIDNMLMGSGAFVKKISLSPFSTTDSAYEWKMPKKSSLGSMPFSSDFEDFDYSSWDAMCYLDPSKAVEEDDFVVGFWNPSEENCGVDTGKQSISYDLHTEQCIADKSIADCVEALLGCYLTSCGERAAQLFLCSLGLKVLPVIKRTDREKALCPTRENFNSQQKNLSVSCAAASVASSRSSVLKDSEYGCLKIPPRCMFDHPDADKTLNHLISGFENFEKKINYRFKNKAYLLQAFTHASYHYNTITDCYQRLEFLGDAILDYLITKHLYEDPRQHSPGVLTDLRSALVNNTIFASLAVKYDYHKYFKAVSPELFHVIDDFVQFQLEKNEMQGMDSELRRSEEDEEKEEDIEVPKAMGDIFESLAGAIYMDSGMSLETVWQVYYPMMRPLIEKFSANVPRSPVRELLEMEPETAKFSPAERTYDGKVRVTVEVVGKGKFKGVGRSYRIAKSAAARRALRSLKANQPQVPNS
Large screens that a line does not name were inactive. The entries come from a sample that favours hits as a whole.

S=c1[nH]nc(Cc2ccccc2)n1C1CCCCC1	none
CCOC(=O)[C@H](CCCN=C(N)N)NC(=O)c1ccccc1	Dicer inh 4.75
CN(C)c1ccc(/C=C/c2nc3n(n2)C=COc2ccccc2-3)cc1	Dicer inh 6.06
Cn1c(/C=C/c2cn(Cc3ccccc3)c3ccccc23)nc2ccccc2c1=O	none
COCCCNC(=S)NNS(=O)(=O)c1ccc(C)cc1	none
CCc1ccnc(NS(=O)(=O)c2ccc(C#N)cc2)c1	none
CCCCOC(=O)n1c(=O)oc2ccccc21	Dicer inh 6.56
CN1c2ccsc2C(=O)/C(=N\Nc2ccc(Cl)cc2)S1(=O)=O	none
S=C(Nc1ccccc1Cl)N1CCc2ccccc2C1	none
COc1cc(C2Nc3ccccc3-c3nnc(SC)nc3O2)ccc1O (configuration not stated)	none
Cc1onc(-c2c(F)cccc2Cl)c1C(=O)OCc1sccc1-n1cccc1	none
CCOC(=O)N1CCc2ccccc21	none
NC(=S)Nc1csc(C(F)(F)F)c1-c1ccccc1	Dicer inh 3.28
O=C1CC(c2nc3ccccc3n2CCc2ccccc2)CN1c1ccccc1 (configuration not stated)	Dicer inh 4.31
CSc1nc(C)nc(N/C=C(\C#N)C(=O)c2ccccc2Cl)n1	none
O=[N+]([O-])c1ccc2c(c1)NC1(CCCCC1)N2	none
CC1=CC(C)(C)N(C(=O)Nc2ccccc2)c2ccccc21	Dicer inh 3.5
O=C(CSc1ncc(-c2ccc(Cl)cc2)o1)c1ccc(Cl)cc1	none
Cc1ccc(S(=O)(=O)NCCCN(C)C)cc1	none
Cc1cc2n(n1)C(c1ccc(O)cc1)Nc1c(C)cccc1-2 (configuration not stated)	Dicer inh 4.8
Cc1cc(-c2ccccc2)nc2oc3c(=O)[nH]cnc3c12	none
COC(=O)c1c(C)n(S(C)(=O)=O)c2ccc(N(C(=O)c3cccs3)S(C)(=O)=O)cc12	none
COc1cc(CN2CCN(Cc3cccc4ccccc34)CC2)cc(OC)c1	Dicer inh 3.7
CCOC(=O)c1oc2cccc(OC(C)=O)c2c1C	Dicer inh 5.7
O=C(O)c1cc(-c2cccc(O)c2)nc2ccc(Br)cc12	none
CCCc1cnc(N2CCCNCC2)nc1	none
CCOC(=O)CC(=O)CSc1nc(C)c2cc(OCC)ccc2n1	none
O=C(Nc1ccccc1)c1nc(-c2ccccc2)n(-c2ccccc2)n1	none
O=C(COc1ccc(Cl)cc1)NC1CCSC1=O (configuration not stated)	none
CCCOc1cccc(C2c3c(oc4ccccc4c3=O)C(=O)N2c2ccccn2)c1 (configuration not stated)	none
CCOc1ccc(S(=O)(=O)N2CN3CCN(C3)C2)cc1	Dicer inh 3.25
Cn1c(=O)c2c(ncn2CC(=O)Nc2ccc(F)c(Cl)c2)n(C)c1=O	none
S=C(Nc1cccc(Cl)c1)N1CCc2ccccc2C1	none
c1cnc2sc3c(N4CCOCC4)ncnc3c2c1	none
COC(=O)C(O)(NC(=O)c1ccccc1C)C(F)(F)F (configuration not stated)	none
O=S(=O)(Nc1ccc2oc(-c3ccccc3F)nc2c1)c1ccccc1	none
OCc1nc2ccccc2n1CC(O)COc1ccc(Cl)cc1 (configuration not stated)	none
O=C1CC(c2ccc(Cl)cc2)Cc2nc(N3CCN(Cc4ccccc4)CC3)ncc21 (configuration not stated)	none
CCSCCOC(=O)C1=C(C)NC2=C(C(=O)CCC2)C1c1ccc(CC)cc1 (configuration not stated)	none
O=c1oc(-c2ccccc2Cl)nn1-c1ccc(C(F)(F)F)cn1	none
Cc1c(Cl)cccc1NC(=O)N1CCC(O)CC1	none
CN(C)C(=S)Cc1ccc(Cl)cc1	none
CCCCCSc1nnc2c(n1)OC(C)=Nc1ccccc1-2	none
N#CCCN1C(=O)C2(OCCO2)C2CCCCC21 (configuration not stated)	none
O=C(Nc1ccccc1Sc1c(Cl)cncc1Cl)c1cccc(C(F)(F)F)c1	none
CCOC(=O)N1CCC(N2CCN(S(C)(=O)=O)CC2)CC1	Dicer inh 5.04
N#Cc1ccc(/C=C2\NC(=S)NC2=O)cc1	none
COc1ccccc1-c1coc2cc(OC(=O)c3ccco3)ccc2c1=O	none
O=C(NC1CCSC1=O)c1ccc(C(=O)NC2CCSC2=O)cc1 (configuration not stated)	none
CSc1nc2c(c(=O)n1C1CCOC(C)(C)C1)C1(CCCC1)Cc1ccccc1-2 (configuration not stated)	none
COc1ccc(C(=O)/C=C/Sc2cc(Cl)ccc2Cl)cc1	none
O=C(CCc1ccc(O)cc1)NNC(=S)Nc1ccccc1Cl	none
O=C(Cn1c(-c2ccccc2)cc(=O)n2ncnc12)N/N=C/c1ccc2c(c1)OCO2	none
O=c1c(Nc2ccccc2)c(Nc2ccccc2)c1=O	Dicer inh 7.3
O=C(NCCN=C1NS(=O)(=O)c2ccccc21)c1cccc2ccccc12	none
Cc1ccccc1C1Nc2ccccc2NC2=C1C(=O)CC(c1ccccc1)C2 (configuration not stated)	none
CC1CCc2c(sc3[nH]c(=O)n(-c4cccc(Cl)c4)c(=O)c23)C1 (configuration not stated)	none
CC1=C(C(=O)OC2CCCCC2)C(c2ccccn2)C2=C(CC(c3ccccc3)CC2=O)N1 (configuration not stated)	none
COCCCN1C(=O)C(=O)/C(=C(\O)c2ccc3c(c2)CC(C)O3)C12C(=O)N(C)c1ccccc12 (configuration not stated)	none
c1cc2nncn2nc1N1CCSCC1	none
CCCCc1c(C)nc(C2CC2)[nH]c1=O	none
COc1ccccc1CN1CCN(Cc2c[nH]c3ccccc23)CC1	none
CCOC(=O)c1ccc(N2CCOCC2)c(NS(=O)(=O)c2cc(Br)c(Cl)s2)c1	none
COc1ccc(/C(C#N)=C/c2cnc(-c3ccccc3)[nH]2)cc1	none
Cn1c(=O)c2c(nc(N3CCCC3)n2Cc2ccc(Cl)c(Cl)c2)n(C)c1=O	none
COc1ccc(CNCc2ccc(SC)cc2)cc1	Dicer inh 3.85
CCOC(=O)c1c(OC)cccc1OC	none
O=C(O)CCCC(=O)N1CCN(c2nc(-c3ccccc3)c3cc(Br)ccc3n2)CC1	none
COc1ccc(COC(=O)C2=C(C)NC3=C(C(=O)CC(C)(C)C3)C2c2ccncc2)cc1 (configuration not stated)	none
CC(C)Sc1scc(-c2ccc(Cl)cc2)c1C#N	none
COC(=O)c1ccsc1NC(=O)c1cccs1	none
Nc1c(C(=O)NCc2ccco2)sc2nc(-c3ccncc3)ccc12	none
COc1ccccc1/C=C/c1ccccc1OC	none
